Compounds with a hit are over-represented: about 3.2% of the library has one in this group of screens.
CHT block = human CHT choline transport inhibition. Q9GZV3. CHT-expressing cells, membrane potential dye, choline response; active compounds read low. B-score at 10 µM. 0.86% of 310,000 active. AID 488975;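 active = B-score over 3 SD under the library average, and starting fluorescence ratio not unusually high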;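 also: choline stimulus applied at its EC90 after an EC20 pre-addition; B-score computed on integrated fluorescence ratio after choline addition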
CHT PAM = allosterically activates the human high affinity choline transporter; CHT-expressing cells, membrane potential dye, choline EC20; active compounds read high; LV-AA mutant CHT in HEK293 cells; 0.49% of 310,000 active; B-score at 10 µM; Q9GZV3;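 active = initial fluorescence not abnormally high and integrated response B-score, plate-corrected, over 3 SD above library mean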
Kir21 inh = Kir2.1 (mouse) channel inhibition. P35561. HEK293-Kir2.1, FluxOR thallium flux fluorescence; active compounds read low. B-score at 10 µM. 0.85% of 310,000 active. AID 1672;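 active = fluorescence ratio B-score at or below minus 3 SD of library scores, with starting-brightness B-score within 2 SD, cut at about -4.2 in these data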;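 also: channel flux triggered by added potassium and thallium sulfate stimulus; B-score of peak minus minimum fluorescence over baseline after thallium stimulus; more negative B-score means stronger Kir2.1 block with less thallium influx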
TMEM16A act = mouse TMEM16A channel activation, primary screen; Q8BHY3; HEK293 TMEM16A/YFP-H148Q/I152L, iodide quench fluorescence; active compounds read low; B-score at 10 µM; 0.3% of 340,000 active; AID 623877;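 active = fluorescence-ratio B-score plate-corrected deviation score at least 3 library SD below zero, with starting fluorescence score within 5 deviations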;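 also: channel opened by trigger with iodide after compound preincubation; score built on the fluorescence ratio of max minus min over baseline; more negative score means more quench and so TMEM16A activation or potentiation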
Target sequence (Q8BHY3 whole entry, looked up): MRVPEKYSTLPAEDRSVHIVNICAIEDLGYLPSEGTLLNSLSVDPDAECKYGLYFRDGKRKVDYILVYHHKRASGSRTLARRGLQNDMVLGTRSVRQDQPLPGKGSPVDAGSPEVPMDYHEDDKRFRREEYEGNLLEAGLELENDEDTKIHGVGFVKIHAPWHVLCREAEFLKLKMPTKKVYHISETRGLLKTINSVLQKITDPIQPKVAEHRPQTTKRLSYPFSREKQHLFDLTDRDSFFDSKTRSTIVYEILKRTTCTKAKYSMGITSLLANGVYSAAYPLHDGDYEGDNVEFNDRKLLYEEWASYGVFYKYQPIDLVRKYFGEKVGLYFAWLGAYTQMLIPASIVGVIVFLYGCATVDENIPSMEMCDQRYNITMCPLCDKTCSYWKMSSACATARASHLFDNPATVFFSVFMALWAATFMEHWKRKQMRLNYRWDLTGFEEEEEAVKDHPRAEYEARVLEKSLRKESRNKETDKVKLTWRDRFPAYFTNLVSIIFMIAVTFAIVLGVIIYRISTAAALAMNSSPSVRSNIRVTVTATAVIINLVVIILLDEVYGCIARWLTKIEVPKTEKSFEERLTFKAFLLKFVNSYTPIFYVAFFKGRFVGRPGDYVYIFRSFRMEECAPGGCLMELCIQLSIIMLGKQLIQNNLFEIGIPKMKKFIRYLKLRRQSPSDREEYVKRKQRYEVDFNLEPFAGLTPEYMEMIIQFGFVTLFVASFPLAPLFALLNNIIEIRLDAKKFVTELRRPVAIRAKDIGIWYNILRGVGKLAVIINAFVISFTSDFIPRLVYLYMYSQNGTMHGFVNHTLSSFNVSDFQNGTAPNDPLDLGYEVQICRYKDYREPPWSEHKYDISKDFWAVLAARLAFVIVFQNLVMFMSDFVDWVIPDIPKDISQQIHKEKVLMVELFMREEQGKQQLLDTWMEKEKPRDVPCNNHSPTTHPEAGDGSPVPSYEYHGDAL
Rce1 inhib = inhibitors of yeast Ras-converting enzyme. yeast membranes, quenched prenylated peptide cleavage fluorescence. calls only. 0.27% of 290,000 active. AID 2563;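 active = fall in fluorescence gain of 50% or more versus controls, with final raw signal at or below 3038400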
ANO1 block = inhibitors of mouse TMEM16A calcium-activated chloride channel. HEK293 TMEM16A/YFP iodide influx fluorescence, ionomycin. AID 588511. 1.2% of 310,000 active. normalized B-score (activity score, 25-100; higher = stronger inhibition) at 10 µM;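 active = ratio plate-corrected score three or more library SD toward inhibition, starting fluorescence score within five deviations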;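 also: score derived from kinetic fluorescence span divided by baseline fluorescence per well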
CHT act confirm = human CHT activation, confirmatory screen | shares compounds with CHT PAM | CHT-expressing cells, membrane potential dye fluorescence (FDSS); % of choline EC20–EC90 response window; HEK293 expressing CHT LV-AA mutant; choline added at its EC20 | activation, % at 10 µM | 91% of 2,500 active | AID 504833;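 active = primary screen active, with duplicate mean activation above negative control mean plus 3 SD, cut at about 11% in these data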
HEK293 MP dye = CHT activator counter-screen hit in parental HEK293 cells; shares compounds with CHT PAM; membrane potential dye fluorescence (FDSS); measured after EC20 choline addition; ratio readout change at 10 µM, hits read low; 62% of 2,500 active;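 active = duplicate-averaged ratio beyond 3 SD from buffer wells, up or down, though filed actives are nearly all decreases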
Of the large screens only hits and unclear results are named; the others gave an inactive call (follow-up assays come after a bar, where shown).

Cc1nnc(NCc2ccncc2)c2ccccc12	CHT PAM 7.1 | CHT act confirm 56 | HEK293 MP dye -46
CN1CCN(S(=O)(=O)c2ccc(N(C)Cc3cccc(F)c3)nc2)CC1	none (no result: CHT block, CHT PAM, Kir21 inh, Rce1 inhib, ANO1 block)
Cc1ccc(NC2=NCCCCC2)cc1C	none (no result: Rce1 inhib)
CCCC(C)C(=O)OCC(=O)NCc1ccc(OC)c(OC)c1 (configuration not stated)	none
COc1ccc(C(C)(C)C)cc1NC(=O)CN1C(=O)C(=O)N(Cc2ccco2)C1=O	none (no result: CHT block, CHT PAM, Kir21 inh, Rce1 inhib, ANO1 block)
O=C(O)c1c(-c2ccc(Cl)cc2)cn2ccccc12	none
COc1ccc(NC(=O)CSc2ccc3nnc(-c4ccccn4)n3n2)cc1OC	none
CC(C)c1ccccc1NC(=O)Cn1c(-c2ccccc2Cl)nc2ccccc21	none | CHT act confirm 21.6 | HEK293 MP dye inactive
CC(=O)c1sc(NC(=O)CSCc2c(C)noc2C)nc1-c1ccccc1	none (no result: CHT block, CHT PAM, Kir21 inh, Rce1 inhib, ANO1 block)
O=[N+]([O-])c1cccc(-c2c[n+]3c(n2-c2ccccc2)SCC3)c1	none
Cc1ccc(S(=O)(=O)c2nc(-c3ccco3)oc2SC(C)C)cc1	none (no result: Rce1 inhib) | CHT act confirm 14.6 | HEK293 MP dye inactive
CCN1CCc2c(sc(N)c2C#N)C1	none | CHT act confirm 37 | HEK293 MP dye -39
Cc1sc2ncn3cnnc3c2c1C	none | CHT act confirm 44.8 | HEK293 MP dye -40.6
Cc1cccc(CCNS(=O)(=O)c2ccc3c(c2)NC(=O)CS3)c1	none
Cc1ccccc1OCc1n(CC(=O)OC2CC(C)CCC2C(C)C)c2ccccc2[n+]1C (configuration not stated)	Kir21 inh -15, ANO1 block 100 | CHT act confirm 14 | HEK293 MP dye inactive
CC(=O)N/N=C/c1cc(C(C)(C)C)cc(/C=N/NC(C)=O)c1O	CHT PAM 8.42 | CHT act confirm 63.9 | HEK293 MP dye -50.2
Cc1ccc(CNC(=O)c2ccc(Cn3cc(-c4ccc(C)cc4)nc3-c3ccncc3)cc2)cc1	none
COCCn1c(SCCOc2ccccc2)nc2ccccc2c1=O	none
CC(C)(C)NC(=O)c1oc2ccccc2c1COc1ccccc1	none | CHT act confirm 33 | HEK293 MP dye inactive
CC[N+](CC)(CC)CCOc1ccc(/C=C/c2ccccc2)cc1	none (no result: Kir21 inh, Rce1 inhib)
CN1CCN(c2ccccc2NC(=O)c2ccc(-c3ccc(Cl)c(Cl)c3)o2)CC1	none
O=C(CN1CCOCC1)Nc1ccccc1-c1ccccc1	none
CCOC(=O)C[n+]1ccc2c([nH]c3ccccc32)c1C	Rce1 inhib active | CHT act confirm 49.5 | HEK293 MP dye -40.6
OCCCNc1ncnc2sc3c(c12)CCN(Cc1ccccc1)C3	CHT PAM 6.2, Rce1 inhib inconclusive | CHT act confirm 49 | HEK293 MP dye -53
Clc1ccc(-c2cn(-c3ccccc3)c3[n+]2CCS3)cc1	none | CHT act confirm 41 | HEK293 MP dye -40
CCN1CCN(S(=O)(=O)Cc2ccccc2Cl)CC1	none
Cc1cccc(CS(=O)(=O)c2ncc(Cl)c(C(=O)Nc3nnc(C(C)C)s3)n2)c1	none
CCOC(=O)c1ccc[n+](CC(=O)c2ccc(NC(=O)c3ccccc3)cc2)c1	none
CCC(C(=O)NCCc1ccc(S(N)(=O)=O)cc1)c1ccccc1 (configuration not stated)	none
Cn1c(/C=N/n2cnnc2)nc2ccccc21	CHT PAM 6.55 | CHT act confirm 59.8 | HEK293 MP dye -48.3
CN(C)S(=O)(=O)N(CC(=O)NCCSCc1ccc(Cl)cc1)c1ccccc1	CHT PAM 8 | CHT act confirm inactive | HEK293 MP dye inactive
CCCOC(=O)CSc1nnc(-c2cc(OC)c(OC)c(OC)c2)o1	none
COc1ccc([N+](=O)[O-])cc1N(CC(O)CN(CC(C)C)CC(C)C)S(=O)(=O)c1ccccc1 (configuration not stated)	CHT PAM 13 | CHT act confirm 42 | HEK293 MP dye inactive
COc1ccccc1NS(=O)(=O)c1cc([N+](=O)[O-])ccc1N/N=C/c1sc(N2CCOCC2)nc1-c1ccccc1	none | CHT act confirm 23 | HEK293 MP dye inactive
COc1ccc(Cl)cc1NC(=O)CN(C)C(=O)c1cc(-c2ccncc2)nc2ccccc12	CHT PAM 7.75 | CHT act confirm 49.3 | HEK293 MP dye inactive
C[C@H]1[C@H](NC(=O)C(=NOC(C)(C)C(=O)O)c2csc(N)n2)C(=O)N1S(=O)(=O)O	none (no result: Kir21 inh, Rce1 inhib)
CCOc1cc(/C=C/c2cccc[n+]2C)ccc1O	CHT PAM 6.92 | CHT act confirm 48.4 | HEK293 MP dye -31.4
CCN(Cc1ccccc1)C(=O)c1nn(-c2ccc(OC)cc2)c(=O)c2c1c1ccccc1n2C	none | CHT act confirm 46 | HEK293 MP dye inactive
c1ccc(Nc2ncnc3[nH]ncc23)cc1	none
Cc1ccn2c(NC3CCCC3)c(-c3ccncc3)nc2c1	CHT PAM 7.2 | CHT act confirm 47 | HEK293 MP dye -63
COc1ccc(-c2c(C)nn3c(N4CCN(Cc5ccccc5)CC4)cc(C)nc23)cc1OC	none
CCOC(=O)c1ccc2c(c1)n(CC)c(/C=C/Nc1ccccc1)[n+]2CC	none | CHT act confirm 32 | HEK293 MP dye -83
COCCN=C1Sc2nc3cc4c(cc3cc2CN1CC1CCCO1)OCO4 (configuration not stated)	none
CC[N+](CC)(CC)CCOc1cccc(OCC[N+](CC)(CC)CC)c1OCC[N+](CC)(CC)CC	CHT PAM 10.8 (no result: Kir21 inh, Rce1 inhib) | CHT act confirm 72.5 | HEK293 MP dye -92.8
Cc1cc(C(=O)N/N=C\c2cc(C(C)(C)C)ccc2O)n[nH]1	none
CCCCn1c(CN(C)Cc2ccccc2)nc2c1c(=O)n(C)c(=O)n2C	CHT PAM 6.59 | CHT act confirm inactive | HEK293 MP dye inactive
CC[n+]1c(/C=C/N(C)c2ccccc2)oc2ccccc21	none | CHT act confirm 51.5 | HEK293 MP dye -30.1
COC(=O)C(NC(=O)CCc1c(C)nc2c(c(C)nn2-c2ccccc2)c1C)C(C)C (configuration not stated)	none
O=C1C=C(O)CC(c2ccc(Cl)cc2)C1 (configuration not stated)	none
COc1ccc(Cl)cc1C(Nc1cccnc1)c1ccc2cccnc2c1O (configuration not stated)	none | CHT act confirm 19 | HEK293 MP dye inactive
O=C1CN(C(=O)c2c(F)cccc2F)C(c2ccccc2)c2cc(Br)ccc2N1 (configuration not stated)	none | CHT act confirm 14 | HEK293 MP dye inactive
Fc1ccc(-c2nc3ccncc3[nH]2)cc1	CHT PAM 7.9 | CHT act confirm 59 | HEK293 MP dye -65
CC[n+]1c(/C=C/Nc2ccccc2)oc2ccccc21	none | CHT act confirm 41.4 | HEK293 MP dye -35

Screening results as filed in PubChem BioAssay.
